Over roughly 8,300 sequences, “log2 fold change of degron read counts, EGFP-low vs EGFP+ sorted cells (limma voom), compound-induced degradation” has its median near -1.1; the highest 2% begin near 3.2. This excerpt belongs to a sample that is enriched for the highest values.
T1: CRBN, Q96SW2
T1 chain: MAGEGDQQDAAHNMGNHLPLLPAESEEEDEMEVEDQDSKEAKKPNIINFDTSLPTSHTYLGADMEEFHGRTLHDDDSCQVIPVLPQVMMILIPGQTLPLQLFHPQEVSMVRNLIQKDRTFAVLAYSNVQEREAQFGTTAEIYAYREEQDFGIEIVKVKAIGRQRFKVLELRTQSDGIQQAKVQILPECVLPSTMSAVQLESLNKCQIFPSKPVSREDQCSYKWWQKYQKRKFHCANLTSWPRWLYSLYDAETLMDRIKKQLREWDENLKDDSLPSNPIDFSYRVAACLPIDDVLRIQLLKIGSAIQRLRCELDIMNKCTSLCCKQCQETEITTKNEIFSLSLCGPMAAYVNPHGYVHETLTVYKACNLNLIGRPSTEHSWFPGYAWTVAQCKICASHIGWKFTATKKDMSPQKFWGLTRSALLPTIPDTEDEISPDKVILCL

B1: 46F_47E_49P_50I_52G_53R_54S_55F_67L_, Q9UKT9 (peptide)
chain: FECPICGRSFTQKGNLLRHIKL
B2: 46F_47F_49S_50V_52G_53H_54N_55F_67L_, Q9UKT9 (peptide)
chain: FFCSVCGHNFTQKGNLLRHIKL
B3: 46F_47C_49N_50Q_52G_53R_54R_55F_67L_, Q9UKT9 (peptide)
chain: FCCNQCGRRFTQKGNLLRHIKL
B4: 46L_47R_49E_50I_52G_53F_54N_55C_67L_, Q9UKT9 (peptide)
chain: LRCEICGFNCTQKGNLLRHIKL
B5: 46F_47G_49N_50Q_52G_53R_54I_55F_67L_, Q9UKT9 (peptide)
chain: FGCNQCGRIFTQKGNLLRHIKL
B6: 46F_47E_49N_50Q_52G_53R_54H_55F_67L_, Q9UKT9 (peptide)
chain: FECNQCGRHFTQKGNLLRHIKL
B7: 46F_47S_49N_50Q_52G_53R_54T_55F_67L_, Q9UKT9 (peptide)
chain: FSCNQCGRTFTQKGNLLRHIKL
B8: 46F_47H_49E_50I_52G_53R_54S_55F_67L_, Q9UKT9 (peptide)
chain: FHCEICGRSFTQKGNLLRHIKL
B9: 46F_47D_49P_50I_52G_53A_54L_55F_67L_, Q9UKT9 (peptide)
chain: FDCPICGALFTQKGNLLRHIKL
B10: 46L_47F_49E_50I_52G_53F_54T_55C_67L_, Q9UKT9 (peptide)
chain: LFCEICGFTCTQKGNLLRHIKL
B11: 46L_47H_49E_50I_52G_53F_54T_55C_67L_, Q9UKT9 (peptide)
chain: LHCEICGFTCTQKGNLLRHIKL
B12: 46L_47N_49E_50I_52G_53F_54T_55C_67L_, Q9UKT9 (peptide)
chain: LNCEICGFTCTQKGNLLRHIKL
B13: 46F_47Q_49N_50Q_52G_53H_54N_55F_67L_, Q9UKT9 (peptide)
chain: FQCNQCGHNFTQKGNLLRHIKL
B14: 46F_47T_49E_50Q_52G_53A_54Y_55F_67L_, Q9UKT9 (peptide)
chain: FTCEQCGAYFTQKGNLLRHIKL
B15: 46F_47E_49E_50Q_52G_53A_54P_55F_67L_, Q9UKT9 (peptide)
chain: FECEQCGAPFTQKGNLLRHIKL
B16: 46F_47N_49P_50I_52G_53R_54P_55F_67L_, Q9UKT9 (peptide)
chain: FNCPICGRPFTQKGNLLRHIKL
B17: 46F_47N_49P_50I_52G_53A_54M_55F_67L_, Q9UKT9 (peptide)
chain: FNCPICGAMFTQKGNLLRHIKL
B18: 46F_47R_49P_50Q_52G_53A_54P_55F_67L_, Q9UKT9 (peptide)
chain: FRCPQCGAPFTQKGNLLRHIKL
B19: 46F_47E_49P_50I_52G_53A_54P_55F_67L_, Q9UKT9 (peptide)
chain: FECPICGAPFTQKGNLLRHIKL
B20: 46F_47K_49P_50I_52G_53A_54P_55F_67L_, Q9UKT9 (peptide)
chain: FKCPICGAPFTQKGNLLRHIKL
B21: 46F_47F_49P_50I_52G_53A_54F_55F_67L_, Q9UKT9 (peptide)
chain: FFCPICGAFFTQKGNLLRHIKL
B22: 46F_47S_49P_50I_52G_53A_54P_55F_67L_, Q9UKT9 (peptide)
chain: FSCPICGAPFTQKGNLLRHIKL
B23: 46F_47R_49P_50I_52G_53A_54D_55F_67L_, Q9UKT9 (peptide)
chain: FRCPICGADFTQKGNLLRHIKL
B24: 46F_47F_49P_50I_52G_53A_54P_55F_67L_, Q9UKT9 (peptide)
chain: FFCPICGAPFTQKGNLLRHIKL
B25: 46F_47F_49P_50I_52G_53A_54M_55F_67L_, Q9UKT9 (peptide)
chain: FFCPICGAMFTQKGNLLRHIKL
B26: 46F_47N_49P_50I_52G_53A_54P_55F_67L_, Q9UKT9 (peptide)
chain: FNCPICGAPFTQKGNLLRHIKL
B27: 46F_47R_49P_50I_52G_53A_54P_55F_67L_, Q9UKT9 (peptide)
chain: FRCPICGAPFTQKGNLLRHIKL

Target: T1, CRBN, Q96SW2
Assay: log2 fold change of degron read counts, EGFP-low vs EGFP+ sorted cells (limma voom), compound-induced degradation; higher = more compound-induced degradation of the degron-EGFP fusion; degrons are variants of IKZF1/3 zinc finger 2; compound dose not given here
Conditions: Jurkat, 18 h
[1] = compound: compound 19 (5-tert-butyl-thalidomide)
[2] = compound: compound 22 (5-morpholino-thalidomide)
[3] = compound: compound 33 (diphenyl IMiD analogue)
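Also: pooled lentiviral library of zinc finger degron-EGFP fusions in mCherry-positive Jurkat cells, FACS-sorted after compound exposure, with degron abundance counted by next-generation sequencing.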

Sequence	log2 fold change of degron read counts [1]	log2 fold change of degron read counts [2]	log2 fold change of degron read counts [3]	log2 fold change of degron read counts (compound: thalidomide)
B1	-1.57	-1.84	0.414	1.14
B2	-2.16	-2.66	-2.79	-2.23
B3	-2.5	-2.28	-2.09	-1.82
B4	-1.42	-1.56	-0.0516	0.0396
B5	-1.52	-1.65	-1.94	-1.45
B6	-2.89	-3.21	-3.78	-2.98
B7	-2.51	-2.59	-2.31	-2.34
B8	-1.49	-1.82	-0.909	-2.11
B9	-0.924	-0.888	1.62	0.905
B10	3.64	3.67	2.59	2.56
B11	2.89	2.93	2.43	2.43
B12	1.73	0.624	-0.0341	0.396
B13	-2.53	-2.33	-2.93	-2.77
B14	-2.34	-1.73	0.185	-0.424
B15	-1.7	-3.27	-1.9	-1.5
B16	1.49	0.628	0.167	1.01
B17	1.73	0.564	0.719	0.478
B18	0.857	2.89	2.7	2.5
B19	2.46	0.3	2.23	2.98
B20	2.55	2.24	-0.00355	2.87
B21	2.73	2.52	1.71	0.267
B22	3.29	2.92	2.02	2.62
B23	-0.99	-0.254	1.92	1.51
B24	3.92	3.44	2.55	2.09
B25	2.56	2.36	1.76	0.179
B26	3.48	3.2	1.92	2.43
B27	3.44	3.76	3.04	3.53
